The full list was thinned out, with hits kept by preference.
USP2a inh: qHTS Assay for Inhibitors of Ubiquitin-specific Protease USP2a Using CHOP2 as the Reporter; Ubiquitin carboxyl-terminal hydrolase 2 (Homo sapiens), O75604; USP2 core, Ub-CHOP2 coupled fluorogenic reporter, 485/531; Potency, µM (doses to about 38.3 µM), for inactives: top-dose activity change, negative = inhibition, actives largely listed as inhibitors; 330,000 tested, 0.01% active;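 further: plate controls were DMSO wells for no effect and full inhibition by NEM control for full effect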
Target sequence (O75604 whole entry, looked up): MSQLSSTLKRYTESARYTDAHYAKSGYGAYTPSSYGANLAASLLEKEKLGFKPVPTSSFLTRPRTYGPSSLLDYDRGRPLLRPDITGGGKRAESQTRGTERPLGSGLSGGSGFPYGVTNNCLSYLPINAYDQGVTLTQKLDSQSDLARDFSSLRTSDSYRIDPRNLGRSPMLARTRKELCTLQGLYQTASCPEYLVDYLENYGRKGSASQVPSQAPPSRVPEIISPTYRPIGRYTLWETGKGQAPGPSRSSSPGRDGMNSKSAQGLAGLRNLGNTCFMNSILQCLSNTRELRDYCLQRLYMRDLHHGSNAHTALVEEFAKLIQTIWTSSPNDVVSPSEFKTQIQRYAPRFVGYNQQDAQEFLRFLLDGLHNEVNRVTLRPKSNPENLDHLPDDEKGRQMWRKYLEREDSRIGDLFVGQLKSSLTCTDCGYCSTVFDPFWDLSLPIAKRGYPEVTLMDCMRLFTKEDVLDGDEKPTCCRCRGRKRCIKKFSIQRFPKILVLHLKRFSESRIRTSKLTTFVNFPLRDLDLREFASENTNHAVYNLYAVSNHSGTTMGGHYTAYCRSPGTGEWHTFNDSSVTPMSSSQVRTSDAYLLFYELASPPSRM
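USP2 core (10nM final) preincubated 30min RT with compound in 20mM Tris-HCl pH 8.0, 2mM CaCl2, 2mM beta-mercaptoethanol, 0.05% CHAPS; 25nM Ub-CHOP2 plus 25nM reporter substrate added, fluorescence (Ex485/Em531) read after 60min.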
Eya2 inh: qHTS Assay for Inhibitors of the Phosphatase Activity of Eya2; Protein phosphatase EYA2 (Homo sapiens), O00167; 330,000 tested, 0.006% active; Potency, µM (titrated, usually from 76.9 µM), for inactives: at the top dose activity, negative = inhibition, actives largely listed as inhibitors; recombinant Eya2, OMFP fluorescence dephosphorylation (OMFP is methylfluorescein phosphate); further: on the % scale 0 is the no-effect control and ±100 the full control effect
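Eya2 (0.2 uM) preincubated 10 min at ambient with compound, then OMFP substrate added at 50 uM; 10 min reaction in 50 mM HEPES pH 7.5, 50 mM NaCl, 5 uM MgCl2, 0.05% BSA, 1 mM DTT. Fluorescence read at Ex 485/Em 525 nm.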
GALK inhibitor: qHTS Assay for Inhibitors of Human Galactokinase (GALK) | Potency, µM (series often up to 57.5 µM), for the others: at the top dose activity change, negative = inhibition, usual class: inhibitors | P51570 | 270,000 tested, 0.007% active | Purified GALK, Kinase-Glo residual ATP luminescence; further: on the % scale 0 is the no-effect control and ±100 the full control effect
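Compounds were pin-transferred into ATP buffer (35 uM final), then GALK plus galactose (5 nM, 100 uM final) was added. After 1 h at room temperature, Kinase-Glo Plus was added and luminescence read after 10 min.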
ClpP mod: qHTS Assay for Activators of ClpP | ATP-dependent Clp protease proteolytic subunit (Bacillus subtilis (strain 168)), P80244 | purified B. subtilis ClpP, FRET peptide cleavage, 20 min | Potency, µM (top dose mostly 57.5 µM), for the others: at the top dose activity change, negative = active | 340,000 tested, 1.9% active; active means well fitted falling curve with a large enough effect; inconclusive means small, poorly fitted or top-dose-only effect; inactive means no such curve, though single readings can be large or run the other way; further: the source files actives as falling curves though it sought activators and does not explain the sign; nearly all actives have a fitted effect of over 65% in size
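Buffer: 100 mM Tris/HCl pH8, 100 mM KCl, 0.05% low protease BSA, 2.5% glycerol, 0.01% Tween-20. ClpP 10 microg/mL final; 20 min RT; delta FRET normalized to ADEP and DMSO controls.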
Numbers without * were called inactive; ? = inconclusive; nt = not tested or not shown. Unless noted, the call rests on the fitted dose curve; in most records, active means well fitted inhibition curve with a large enough effect; inconclusive means small, poorly fitted or top-dose-only effect, or effect the other way; inactive means flat fitted curve, though single readings scatter. Potency means the concentration at half of the fitted maximal effect.

SMILES | USP2a inh | Eya2 inh | GALK inhibitor | ClpP mod
CCSc1nc(O)cc(=O)n1CC | 5.6% | 0.7% | -1.9% | 0.4%
COc1ccc(C)cc1N(C(=O)COc1ccccc1)c1nc2ccccc2s1 | -0.4% | 4.1% | 1.7% | 10µM*
CC(=O)c1ccc(NC(=O)c2c(C)nn(-c3ccccc3)c2Cl)cc1 | 0.9% | -2.5% | 3.3% | nt
C=CCn1c(=NC(=O)c2cc(Cl)sc2Cl)sc2cc(S(N)(=O)=O)ccc21 | -1.6% | 0.0% | -3.6% | ?
Cc1onc(-c2c(Cl)cccc2Cl)c1COC(=O)c1ccc(Cl)cc1[N+](=O)[O-] | 2.1% | 3.3% | 1.8% | nt
COC(=O)N/N=C/c1ccc(-c2cc(Cl)ccc2Cl)o1 | 1.3% | -9.2% | 1.1% | -5.8%
COc1cc2cc(CN(Cc3cccnc3)C(=O)NCc3ccccc3)c(=O)[nH]c2cc1OC | -1.9% | -21.6% | -3.1% | 25.1µM*
O=C1OC(c2ccccc2)=N/C1=C/c1cccc(OC(=O)c2cccs2)c1 | nt | nt | nt | -16.1%
CCOc1ccccc1C1NC(=O)c2ccccc2N1 (stereo not given) | nt | nt | nt | 22.4µM*
COC(=O)c1ccccc1S(=O)(=O)N(Cc1cc2ccc(OC)cc2[nH]c1=O)CC1CCCO1 (stereo not given) | -1.4% | -8.3% | -2.0% | 28.2µM*
CCOc1ccc(C(N)=O)cc1OC | 4.8% | -0.7% | 1.5% | 28.2µM*
CC(=O)COc1ccc2c3c(c(=O)oc2c1)CCCC3 | 0.7% | 15.2% | 2.3% | ?
CC/C(=N\Nc1nncc2ccccc12)c1ccc(F)cc1 | 0.2% | -1.4% | 4.5% | nt
COc1ccc(S(=O)(=O)Nc2ccc3c(c2)CC(=O)N([C@@H](C)CO)C[C@@H](C)[C@@H](CN(C)Cc2ccccc2)O3)cc1 | 0.6% | 24.1% | nt | 0.8%
CN(CC(=O)Nc1nc2ccccc2s1)S(=O)(=O)c1ccc(Cl)cc1 | 1.1% | 4.5% | -2.6% | -1.0%
O=C(CSc1nnc(CNC(=O)c2c(F)cccc2Cl)o1)Nc1ccc2c(c1)OCO2 | -1.4% | 1.9% | 9.8% | nt
CCOc1ccc2[nH]c(=O)c(C(c3nnnn3C3CCCCC3)N3CCN(C)CC3)cc2c1 (stereo not given) | 0.3% | -24.7% | -0.3% | 25.1µM*
FC(F)(F)c1nc(-c2cccs2)ncc1-c1nnnn1-c1ccc(Cl)cc1 | 0.2% | -6.4% | 1.5% | 35.5µM*
Cn1c(=O)c2c(nc(NCc3cccnc3)n2Cc2ccc(Cl)cc2)n(C)c1=O | -1.7% | -5.4% | -0.2% | 3.16µM*
COc1ccc(-c2nc3ccccc3o2)cc1NC(=O)COc1ccc(C)cc1 | nt | nt | nt | 4.6%
COc1ccc(/C=C/C(=O)Nc2nc(C)cc(C)n2)cc1OC | 3.7% | 21.1% | -0.8% | 35.5µM*
CC(C)(C)c1ccc(S(=O)(=O)NCc2ccc(C(=O)NCc3ccccn3)cc2)cc1 | 1.4% | -6.4% | 1.1% | -3.7%
CCOC(=O)c1ccc(S(=O)(=O)N2CCN(c3nc(-c4cccs4)nc4ccccc34)CC2)cc1 | nt | nt | nt | 10µM*
c1ccc(CNc2cnccn2)cc1 | 1.0% | 4.4% | 0.3% | 3.16µM*
Nc1ncnc2nc(SCCc3ccccc3)[nH]c12 | 1.8% | -1.0% | 2.6% | 0.4%
SMILES | USP2a inh | Eya2 inh | GALK inhibitor | ClpP mod
CCOC(=O)Cn1c(=NC(=O)c2nc3ccccc3s2)sc2cc(S(N)(=O)=O)ccc21 | 3.9% | -6.2% | -1.7% | 31.6µM*
COc1ccc(Cn2c(C(=O)O)c(CNCCc3cccs3)c3ccc(C)cc32)cc1 | nt | nt | nt | -8.6%
CCOC(=O)C1=C(C)NC2=C(C(=O)CCC2)C1c1cc(OC)ccc1OC (stereo not given) | 1.6% | -0.2% | -2.7% | -6.6%
O=C(CCSc1nc(-c2ccc3c(c2)OCO3)cc(C(F)(F)F)n1)NCc1ccccc1 | 0.8% | -0.4% | -2.6% | -2.9%
O=C1c2ccccc2C(c2nnnn2Cc2ccccc2)N1CCOc1ccccc1 (stereo not given) | nt | nt | nt | 0.7%
O=C1c2ccccc2NC(c2cccc(F)c2)N1Cc1ccco1 (stereo not given) | -1.3% | -1.3% | -0.9% | 17.8µM*
CCCc1cc(=O)[nH]c(SCC(=O)Nc2cc(S(=O)(=O)N3CCOCC3)ccc2N(CC)CC)n1 | 0.9% | -33.0% | nt | nt
COC(=O)c1[nH]c2ccc(F)cc2c1NC(=O)CCN1CC(C)OC(C)C1 (stereo not given) | -0.6% | 16.0% | -4.0% | 15.8µM*
CCCCC(=O)OCc1nc2ccccc2s1 | -3.6% | 11.3% | 14.1% | 15.8µM*
O=C1C(Cl)=C(N2CCCC2)C(=O)N1c1ccc(F)cc1 | 0.1% | -2.0% | 0.9% | 25.1µM*
O=C(CSc1nc2cccnc2n1Cc1ccccc1)NCc1ccco1 | -3.8% | 12.3% | -2.9% | -2.9%
Nc1ccc2nc(-c3ccccn3)[nH]c2c1 | 0.3% | -0.6% | 4.4% | 31.6µM*
Cc1ccc2[nH]c3c(=O)n(CCN4CCOCC4)cnc3c2c1 | -4.0% | -10.2% | 0.7% | ?

Compound activity from PubChem.
